# Test results reported in PubChem BioAssay (EPA / NIEHS).
# Calls of active or inactive are those of the source. Rule for the calls: active = hit-call score of the fitted dose curve at least 0.9, where 1 is the maximum; inactive = score below 0.9.
# Read-out: ABC Transporter (ABCB1), ABCB1 (gene 5243)
# Assay: LTEA_HepaRG_ABCB1: Life Technologies and Expression Analysis (LTEA) Assay for ABC Transporter (ABCB1) using HepaRG (AID 2283460)
# Settings: mRNA level, 48 h; actives raise or lower the signal
# Experimental: LTEA_HepaRG is a cell based, multiplexed-readout assay that uses HepaRG, a human liver cell line, with measurements taken at 48 hours after chemical dosing on a 96-well plate.LTEA_HepaRG_ABCB1 is one of 102 assay component(s) measured in the LTEA HepaRG cell culture assay. It is a marker of Steatosis/NR mediated transport.Data from the assay component LTEA_HepaRG_ABCB1 was analyzed into 1 endpoint. This assay endpoint, LTEA_HepaRG_ABCB1, was analyzed with bidirectional fitting relative to DMSO as the negative control and baseline of activity. Using a type of inducible reporter, measures of mRNA induction for gain or loss-of-signal activity can be used to understand regulation of transcription factor activity. To generalize the intended target to other relatable targets, this assay endpoint is annotated to the transporter intended target family, where the subfamily is ABC transporter.
# A total of 1060 chemcials from the ToxCast library were tested in eight-point concentration-response experiments. Cell culture and cytotoxicity assays were conducted at Thermo Fisher Scientific's Custom Services facility (Madison, WI). A single lot of human HepaRG cells (Thermo Fisher Scientific, Frederick, MD) was used for the cell culture experiments. 96-well format collagen type I coated plates of human HepaRG cells were prepared using established methods. Briefly, cryopreserved HepaRG cells were thawed, plated at a density of approximately 100,000 cells/well in HepaRG Thaw, Plate, and General Purpose media (HPRG770, Thermo Fisher Scientific), and incubated for 48 hours. 0.5% DMSO was selected as vehicle control to balance the requisite need of DMSO in HepaRG cultures to maintain differentiation (for example, baseline metabolism, proportions of hepatocytes vs. cholangiocytes), while enabling further hepatic receptor pathway activation (for example, PXR and CAR) in response to chemical exposure. 48 hours after plating, the culture medium was replaced with HepaRG Serum-Free Incudtion Media. Cells were exposed to each test chemical in duplicate and maintained in CO2 incubators for another 48 hours. Chemical plates were thawed to room temperature and 200x concentrations of treatment groups were prepared. 8-point conentration-reponse curves were made with the highest exposure at 100 uM, followed by half-log dilutions, all in 0.5% DMSO. Each test plate contained variouse controls, induction positive controls (1mM phenobarbital), cytotoxicity positive controls ([…] aflatoxin B1), vehicle controls (0.5% DMSO), and total lysis controls (0.5% DMSO). Cell morphology images were taken using an Essen IncuCyte FLR automated microscope, with six 96-well plates imaged in about 24 minutes. Images were captured and exported and JPEG files. Spent culture media was transfered to black-well plates for the LDH assay, and remaining media was sorted at -80 C for later use. Cells were treated with RLT buffer and frozen until shipped for gene expression analysis. Total RNA was isolated from the cell suspension in 75 uL of Buffer RLT (Qiagen, Germantown, MD 20874) by Quintiles/Expression Analysis (Durham, NC) using a custom isolation procedure. Total RNA from each plate well was transferred to a preamplification plate. Fluidigm's 96.96 Dynamic ArrayTM (Fluidigm, Amsterdam, the Netherlands) technology was used for gene expression analyses by quantitative reverse transcription polymerase chain reaction (qRT-PCR, performed by Quintiles/Expression Analysis, Durham, NC)89. Standard TaqManTM Assays (Applied Biosystems/ThermoFisher Scientific, Foster City, CA) were used to assess the expression of 93 genes selected based on their selectivity and sensitivity to important hepatic receptors known to be modulated by environmental chemicals; importance in human hepatocyte functionality; and hepatotoxicity. […]
SMILES,outcome,AC50
COP(=O)(OC)O/C(C)=C/C(=O)N(C)C,inactive,
Cc1c(COC(=O)[C@@H]2[C@H](/C=C(\Cl)C(F)(F)F)C2(C)C)cccc1-c1ccccc1,,28.3 µM (active)
COCC(C)N(C(=O)CCl)c1c(C)csc1C (stereo not given),inactive,
C=C(C)CN(CC)c1c([N+](=O)[O-])cc(C(F)(F)F)cc1[N+](=O)[O-],inactive,
O=c1n(Cl)c(=O)n(Cl)c(=O)n1Cl,inactive,
COC(=O)c1c(C(F)F)nc(C(F)(F)F)c(C2=NCCS2)c1CC(C)C,inactive,
O=C(O)c1c(Cl)ccc2cc(Cl)cnc12,inactive,
CCOc1cc(C(C)(C)C)ccc1C1COC(c2c(F)cccc2F)=N1 (stereo not given),,6.97 µM (active)
CO/N=C(/C1=NOCCO1)c1ccccc1Oc1ncnc(Oc2ccccc2Cl)c1F,inactive,
CCCCC(C#N)(Cn1cncn1)c1ccc(Cl)cc1 (stereo not given),,13.1 µM (active)
CC1(C)CCC(=Cc2ccc(Cl)cc2)C1(O)Cn1cncn1 (stereo not given),,4.18 µM (active)
CCNP(=S)(OC)O/C(C)=C/C(=O)OC(C)C (stereo not given),,13 µM (active)
CC(C)Oc1cccc(NC(=O)c2ccccc2C(F)(F)F)c1,,50 µM (active)
CC(C)N1C(=O)c2ccccc2NS1(=O)=O,inactive,
CCCN(CC)CC1COC2(CCC(C(C)(C)C)CC2)O1 (stereo not given),inactive,
CCN(CC)c1nc(C)cc(OP(=S)(OC)OC)n1,inactive,
C=CCOC(=O)C(C)(C)OC(=O)c1cc(-n2c(=O)cc(C(F)(F)F)n(C)c2=O)ccc1Cl,inactive,
Nc1c(Cl)c(Cl)nc(C(=O)O)c1Cl,inactive,
N#CN=C1SCCN1Cc1ccc(Cl)nc1,inactive,
N#Cc1c(Cl)cccc1Cl,inactive,

SMILES,outcome,AC50
CC(C)NC(=O)N1CC(=O)N(c2cc(Cl)cc(Cl)c2)C1=O,,3.58 µM (active)
COc1ccc(-c2ccccc2)cc1NNC(=O)OC(C)C,inactive,
CCNC(=O)NC(=O)C(C#N)=NOC,inactive,
CC(C)C1(C)N=C(c2ncccc2C(=O)O)NC1=O (stereo not given),inactive,
Cc1cnc(C2=NC(C)(C(C)C)C(=O)N2)c(C(=O)O)c1 (stereo not given),inactive,
CCC(C)n1c(=O)[nH]c(C)c(Br)c1=O (stereo not given),inactive,
CS(=O)(=O)c1ccc(C(=O)C2C(=O)CCCC2=O)c([N+](=O)[O-])c1,inactive,
CCSC(=O)N1CCCCCC1,inactive,
CCN(CC)C(=O)C(C)Oc1cccc2ccccc12 (stereo not given),inactive,
CSC(=O)c1c(C(F)F)nc(C(F)(F)F)c(C(=O)SC)c1CC(C)C,inactive,
CCCCOCN(C(=O)CCl)c1c(CC)cccc1CC,,83.7 µM (active)
COP(=S)(OC)Oc1ccc([N+](=O)[O-])c(C)c1,inactive,
CCOP(=O)(OCC)Oc1nc(Cl)c(Cl)cc1Cl,inactive,
COC(=O)NS(=O)(=O)c1ccc(N)cc1,inactive,
Clc1cccc(C(Cl)(Cl)Cl)n1,inactive,
COC(=O)N(C(=O)N1CO[C@@]2(C(=O)OC)Cc3cc(Cl)ccc3C2=N1)c1ccc(OC(F)(F)F)cc1,inactive,
CNC(=O)N(C)c1nnc(C(C)(C)C)s1,inactive,
Cc1cc(C)nc(Nc2ccccc2)n1,inactive,
CC(C)=CC1C(C(=O)OCc2coc(Cc3ccccc3)c2)C1(C)C (stereo not given),,29.3 µM (active)
O=C(Nc1ccccc1-c1ccc(Cl)cc1)c1cccnc1Cl,inactive,
